Our source for the activation values is PubChem BioAssay AID624168 (Sanford-Burnham Center for Chemical Genomics, 2012).

“And” between values parts separate entries of the source, which are not always exact repeats. Identical values can stand only once. Screen size: about 360,000 compounds; about 800 (0.22%) were called active. The sample as a whole holds a higher share of actives than the screen did. Unmarked numbers belong to inactive results.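 The calls were made as follows: active = activation of at least 8% versus controls, or a plate z-score of at least 8; inactive = the rest.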

This assay can be described thus: activators of alpha-DG glycosylation, primary screen, uHTS, Pro5-aDG cells, AlphaScreen (AID 624168).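 Also: Pro5 are CHO cells carrying HIG-tagged alpha-DG that lacks glycosylation.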 The conditions noted are these: alpha-DG glycosylation AlphaScreen (IIH6), at 10 µM, stronger effect = higher value, 0% Pro5, 100% B10-LARGE cell signal. For orientation: Alpha assays give light when donor and acceptor beads are brought close together.
For `Cc1ccccc1OCc1nnc(SCC(=O)N2c3ccccc3Sc3ccc(Cl)cc32)o1`, the activation was 0.3%.

In the case of `COc1cc(CNCCN(C)C)ccc1OCc1c(F)cccc1Cl`, the activation was 8.5% (active).

Turning to `COc1cccc(-c2nnc(NC(=O)c3ccc(S(=O)(=O)N(CC(C)C)CC(C)C)cc3)o2)c1`, the activation was 6.1% (active).

As for `C[C@H](CO)N1C[C@H](C)[C@H](CN(C)CC2CC2)Oc2ccc(NC(=O)CCN3CCOCC3)cc2C1=O`, the activation was 0.2%.

Consider `O=C(NC(c1ccc(-c2ccccc2)cc1)c1cnccn1)C1CCN(CCOc2ccc(Cl)cc2Cl)CC1` (stereo not drawn), for which the activation was 7.1% (active).

In the case of `c1ccc2c(NC3C4CC5CC(C4)CC3C5)nc(N3CCOCC3)nc2c1` (stereo not drawn), the activation is 0.7%.

With `CCOC(=O)C1(CCOc2ccccc2)CCN(C(=O)c2cncs2)CC1`, the activation was 0.1%.

For the compound `Cc1ccc(C)c(C(=O)N2CCC(n3nccc3NC(=O)C3CC3)CC2)c1`, the activation is 0.3%.

For `COc1ccc(CC(=O)NC2CCSc3ccccc32)cc1OC` (stereo not drawn), the activation is 0.1%.

`Cc1ccc(C(NC(=O)C2CCN(CCOc3ccc(Cl)cc3Cl)CC2)c2ccccn2)cc1` (stereo not drawn): the activation is 0.4%.

On to `CCOC(=O)N1CCN(S(=O)(=O)c2ccc(C(=O)Nc3ccc(F)cc3F)cc2)CC1`, for which the activation is -0.1%.

Turning to `CCOC(=O)c1ccc(NC(=O)Cn2cnc3cc(C)c(C)cc32)cc1`, the activation is 3.2% (active).

Regarding `CCOc1ccc(C(=O)Nc2c3c(nn2-c2ccccc2)CS(=O)(=O)C3)cc1`, the activation was 0.3%.

For the compound `NC(=O)COC(=O)c1cc(S(=O)(=O)N2CCN(c3ccccc3)CC2)ccc1Cl`, the activation is -1.4%.

As to `OC(CN=c1sc2ccccc2n1CC(O)COc1ccccc1)COc1ccccc1` (stereo not drawn), the activation was 0.6%.

In the case of `CCn1cc(CN2CCC(C(=O)Nc3cccc(-c4cccc(Cl)c4)c3)CC2)cn1`, the activation is 3.4%.

On to `COCCN(C(=O)C(C)C)c1nnc(-c2ccc(C(C)(C)C)cc2)s1`, for which the activation is 0.5%.

As to `COc1ccc(CCCNC(=O)C2Cc3c(-c4cccc(C(N)=O)c4)ccnc3O2)cc1` (stereo not drawn), the activation is 0.1%.

As to `COc1ccc(NC(=O)CSc2nnc(C3CC3)n2C)cc1S(=O)(=O)N1CCCCC1`, the activation was -0.1%.

As for `O=C(NCc1cccnc1)c1ccc(CS(=O)(=O)c2ccc(Br)cc2)o1`, the activation was -0.2%.

On to `COc1ccccc1C1SCCN1C(=O)c1ccc([N+](=O)[O-])cc1` (stereo not drawn), for which the activation is 6.9% (active).

With `c1ccc2cc3c(NCCN4CCOCC4)ccnc3cc2c1`, the activation is 9% (active).

`CCn1cc(CN2CCC(C(=O)Nc3cccc(-c4cccc(Cl)c4)c3)CC2)c(C)n1`: the activation is 7.1% (active).

With `CC(C)c1cc(Cn2c3ccccc3c(=O)n2C(C)Cn2cc(C3CC3)nn2)on1` (stereo not drawn), the activation was 6.8% (active).

On to `OC(COc1ccc(F)cc1Cl)CN1CCc2ccccc2C1` (stereo not drawn), for which the activation is 0.1%.

With `Cc1c(CN2CCC(CO)(CCOc3ccccc3)CC2)[nH]c2ccc(Cl)cc12`, the activation was 2.4%.

As for `Cc1ccccc1NCC(=O)N/N=C\c1ccc([N+](=O)[O-])s1`, the activation is 9.3% (active).

Regarding `O=S(=O)(c1ccc(Br)cc1)N1CCC(c2nc3ccccc3[nH]2)CC1`, the activation was 0.7%.

Consider `CN1CCN(S(=O)(=O)c2cccc(C(=O)Nc3sccc3C#N)c2)CC1`, for which the activation is 8.2% (active).

As for `CCc1[nH]nc(C(=O)N2CCCC(CNS(=O)(=O)c3cccs3)C2)c1C` (stereo not drawn), the activation is 0.1%.

Take `Cc1ccccc1NC(=O)CCNS(=O)(=O)c1ccc2[nH]c(=O)oc2c1`: the activation was -0.2%.

As to `Cc1c(C(=O)N2CCCC2)c(S(=O)(=O)NCC(C)c2ccccc2)c(C)n1C` (stereo not drawn), the activation is -0.1%.

In the case of `Cc1cccc(CN2CCC(CNC(=O)Nc3ccc(F)c(Cl)c3)CC2)c1`, the activation is 5.2% (active).

As for `Cc1ccc(C(=O)C(=S)N2CCOCC2)cc1`, the activation is 0%.

Turning to `O=C(CNCc1ccc(F)cc1)Nc1ccccc1-c1ccccc1`, the activation was 0.6%.

As for `N#Cc1cnn2cc(CCN3CCOCC3)c(-c3ccc(F)cc3)nc12`, the activation is -0.1%.

As for `CC1=CCC2C(=O)N(c3cccc(C(=O)NC(C)c4ccccc4)c3)C(=O)C2C1` (stereo not drawn), the activation was 0%.

As to `CCOc1cc(CNCCN(C)C)c(Cl)cc1OCC(=O)NCCc1ccccc1`, the activation is 0.7%.

As to `COc1ccc(CC(NC(C)=O)C(=O)NC2CCN(C(=O)c3ccc(OC)c(OC)c3)CC2)cc1OC` (stereo not drawn), the activation is -0.3%.

On to `CCCCNCc1ccc(SC)cc1`, for which the activation is 0.3%.

`CCOC(=O)c1ccc(NC(=O)CS(=O)(=O)c2cn(CC)c3ccccc23)cc1`: the activation was -0.1%.

For `COc1cc(-c2nnc(NC(=O)CS(=O)(=O)c3ccc(Cl)cc3)o2)cc(OC)c1OC`, the activation was 0.5%.

Turning to `CC(C)c1cccc(C(C)C)c1Nc1cn[nH]c1`, the activation was 0.6%.

As for `CCCS(=O)(=O)N1CCC(CCOc2ccccc2)(C(=O)OCC)CC1`, the activation is -0.1%.

On to `O=C(Nc1nncs1)c1cccc(S(=O)(=O)N2CCCCC2)c1`, for which the activation is -0.2%.

`CCCn1c(=N)n(CC(=O)c2ccc(Cl)c(Cl)c2)c2ccccc21`: the activation is 9.7% (active).

Regarding `COCCn1c(SCC(=O)c2[nH]c(C)c(C(C)=O)c2C)nc2ccccc2c1=O`, the activation was 0%.

`CC(OC(=O)C1CC(=O)N(Cc2ccccc2)C1)C(=O)Nc1ccccc1[N+](=O)[O-]` (stereo not drawn): the activation was 0.2%.

For the compound `CC(C)OC(=O)CN1C(=O)C(=O)c2ccccc21`, the activation is 14.6% (active).

As for `COCc1c(C(=O)OCC(=O)Nc2ccc(OC(F)F)cc2)oc2ccccc12`, the activation was 0.1%.

Regarding `COc1cc(C(C)=O)ccc1OC(=O)CN1C(=O)c2ccccc2C1=O`, the activation was -0.1%.

In the case of `Cc1ccc(OCc2nnc(SC3CCc4ccccc4C3=O)n2C)cc1` (stereo not drawn), the activation is 0%.

Consider `CCN(CC)CCNCc1ccc(OCc2ccc(Cl)nc2)c(OC)c1`, for which the activation is 0.3%.

On to `CC(C)(C)OC(=O)N1CCC(C(=O)NNC(=O)c2ccc(Cl)cc2Cl)CC1`, for which the activation was 0.1%.

On to `O=C1C(=O)N(c2ccccc2)c2ccccc21`, for which the activation is 2.6%.

Consider `COc1cc(OC)cc(C(=O)NC(=S)N2CCN(c3ccc(C(F)(F)F)cc3[N+](=O)[O-])CC2)c1`, for which the activation was 0.3%.

Take `Cc1ccc(NC(=O)c2ccc(Oc3ncccn3)cc2)cc1`: the activation is 5.5% (active).

Take `COc1ccc(-c2oc(/N=C/N3CCCC3)c(C#N)c2-c2ccc(OC)cc2)cc1`: the activation is 0.1%.

`COc1ccc(NC(=O)COc2ccc(C(=O)c3ccc(F)cc3)cc2)cc1S(N)(=O)=O`: the activation was 0%.

On to `Cc1ccc(NC(=O)c2sccc2C)cc1[N+](=O)[O-]`, for which the activation is 0%.

On to `COc1ccc(Cl)cc1NC(=O)NCC1CCN(Cc2ccccc2F)CC1`, for which the activation was 1%.

For `CN(C)C(=S)Nc1ccc(Br)cc1Cl`, the activation is 0.1%.

As to `Fc1cccc(Cl)c1COc1ccc(-c2nnco2)cc1`, the activation is -0.1%.

In the case of `CCOc1ccccc1Nc1nnc(SCC(=O)Nc2cc(C)on2)s1`, the activation is -0.2%.

`CNC1(c2nnnn2-c2c(C)cccc2C)CCOC(C)(C)C1` (stereo not drawn): the activation is 0.1%.

Regarding `Cc1ccc(NS(=O)(=O)c2c(C)[nH]c(C)c2C(=O)N2CCCCC2)c(C)c1`, the activation is -0.1%.

As to `COc1cccc(NC(=O)N(C)C[C@@H]2Oc3ncc(Br)cc3C(=O)N([C@@H](C)CO)C[C@H]2C)c1`, the activation is 0.2%.

For `Cc1ccc(Nc2cc(=O)n(C3CCCCC3)c(=O)[nH]2)cc1C`, the activation was 0.5%.

With `COCCCNC(=S)N(CCN(C)C)Cc1cc2cc3c(cc2[nH]c1=O)OCCO3`, the activation was -0.2%.

`CN(C)N1C(N)=C(C#N)C(c2ccc(Br)cc2)C2=C1CCCC2=O` (stereo not drawn): the activation is 0%.

Regarding `OC[C@@H]1CN(C2CCCC2)C[C@H](n2cnc3c(NC4CCC4)ncnc32)O1`, the activation was 0.3%.

Take `Cc1ccc(S(=O)(=O)N2CCN(CC(=O)N/N=C/c3ccc(Br)s3)CC2)cc1`: the activation is -0.1%.

As for `CC[C@]12c3[nH]c4cc(CCC(=O)N(C)C)ccc4c3CCN1C(=O)[C@@H](CC(=O)NCC13CC4CC(CC(C4)C1)C3)C[C@@H]2C(=O)N1CCN(C(=O)C2CC2)CC1`, the activation is -0.1%.

As for `CCc1ccccc1S(=O)(=O)Cc1ccc(C(=O)NCCc2ccccc2)o1`, the activation was 13% (active).

With `Cc1ccc(F)c(S(=O)(=O)NC(=O)C2(C)CCN2C(=O)c2ccco2)c1` (stereo not drawn), the activation was -0.2%.

Turning to `Cc1[nH][nH]c(=O)c1C(c1ccc(-c2ccc(Cl)cc2)o1)c1c(C)[nH][nH]c1=O`, the activation was 0%.

As for `O=C(Cn1nnc(N2CCCCC2)n1)c1ccc(Cl)c(Cl)c1`, the activation was -0.1%.

For `O=C(CN1CCN(Cc2ccccc2)CC1)Nc1ccc(F)c(F)c1`, the activation is -0.1%.

Regarding `Cc1c(CCOC(=O)CC23CC4CC(CC(C)(C4)C2)C3)sc[n+]1Cc1ccc([N+](=O)[O-])cc1`, the activation is 0.1% and -0.2%.

Turning to `O=C(CCNS(=O)(=O)c1ccc(Br)s1)NCc1ccccc1Cl`, the activation is 0.5%.

As to `O=S(=O)(c1ccc(Cl)cc1)c1nc(-c2ccccc2F)oc1NCCN1CCOCC1`, the activation is 0.2%.

For the compound `O=C(NCCN1CCOCC1)Nc1cccc(Cl)c1`, the activation was -0.1%.

With `CCOC(=O)c1ccc(NC(=O)CCn2c(=O)oc3ccccc32)cc1`, the activation was 0%.

As to `CC(NCc1ccccc1OC1CCCC1)c1ccccc1` (stereo not drawn), the activation is 0.5%.

On to `O=C(C1CCCN(S(=O)(=O)c2ccc([N+](=O)[O-])cc2)C1)N1CCCCC1` (stereo not drawn), for which the activation is 0.9%.

On to `CC(C)Oc1cc(F)ccc1-c1cc(C(=O)Nc2ccc(F)cc2)[nH]n1`, for which the activation is 0%.

For `COCCc1nn2c(=O)cc(COC(=O)c3cc(OC)c(OC)c(OC)c3)nc2s1`, the activation is -0.1%.

Turning to `CN1CCN(S(=O)(=O)c2cccc(C(=O)Nc3cccc(S(N)(=O)=O)c3)c2)CC1`, the activation is -0.1%.

For the compound `CCN(CC(=O)NCc1ccc(Cl)cc1)C(=O)CSc1ccccc1`, the activation is 0%.

For the compound `COc1cccc(CN(C)CC(O)COC(c2ccccc2)c2ccccc2C)c1` (stereo not drawn), the activation is 0.1%.

Regarding `O=C(N1CCCCC1)N1CCN(C(=O)N2CCCCC2)CC1`, the activation was -0.2%.

Consider `O=S1(=O)CC(NCc2ccccc2)C(Nc2ccc(Cl)cc2)C1` (stereo not drawn), for which the activation is 0%.

On to `COc1cccc(C(=O)Nc2nnc(S(=O)(=O)N3CCOCC3)s2)c1`, for which the activation is -0.1%.
